Reference: PubChem BioAssay (NCATS)
Results filed as inconclusive are left out. Calls of active or inactive are those of the source. Unless noted, calls follow the shape of the dose curve; as a rule, active = well fitted curve in the direction sought with a large enough effect; inconclusive = small, poorly fitted or top-dose-only effect, or another doubt; inactive = no such curve, though single readings can be large; an effect the other way counts as inactive or inconclusive.

How the values were obtained:
[1] = target: Lysosomal acid glucosylceramidase (Homo sapiens) (UniProt P04062); experiment: Glucocerebrosidase-p2 (AID 348; in the data active = potency below about 10 µM; also: potency is read from the fitted curve at half-maximal effect); settings: purified GBA, blue fluorogenic substrate, 40 min
Lysosomal acid glucosylceramidase (Homo sapiens), sequence (P04062 whole entry, looked up): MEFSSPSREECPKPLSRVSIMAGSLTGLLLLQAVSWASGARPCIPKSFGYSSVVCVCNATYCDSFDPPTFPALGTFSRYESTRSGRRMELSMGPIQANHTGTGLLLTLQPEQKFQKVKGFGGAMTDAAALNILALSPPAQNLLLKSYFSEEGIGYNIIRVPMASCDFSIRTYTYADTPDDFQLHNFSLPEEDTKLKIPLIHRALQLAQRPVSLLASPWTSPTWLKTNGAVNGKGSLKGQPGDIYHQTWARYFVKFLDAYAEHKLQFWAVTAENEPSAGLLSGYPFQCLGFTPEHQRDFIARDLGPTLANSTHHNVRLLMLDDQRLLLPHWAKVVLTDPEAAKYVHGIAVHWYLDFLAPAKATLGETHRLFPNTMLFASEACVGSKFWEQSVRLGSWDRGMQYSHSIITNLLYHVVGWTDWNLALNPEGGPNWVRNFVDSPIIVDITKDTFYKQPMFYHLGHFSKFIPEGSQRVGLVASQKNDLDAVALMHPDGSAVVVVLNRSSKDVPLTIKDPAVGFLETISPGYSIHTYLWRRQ
Procedure, shortened: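 Normal human glucocerebrosidase (0.2 nM) with blue fluorogenic substrate (80 uM final) in citrate/phosphate pH 5.9 with 10mM sodium taurocholate, 0.01% tween-20; 40 min RT, NaOH/glycine stop; fluorescence Ex 365/Em 440; AC50 from a titration from 0.6 nM upwards.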

[2] = AP1 Signaling Pathway (AID 357; active = well fitted curve in either direction with a large enough effect, not every such curve was filed as active;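 also: ME-180 reporter cells stimulated with EGF at its EC50 level; % is scaled to controls: 0 for no effect and ±100 for the full control effect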); settings: ME-180 AP-1-bla reporter, EGF-induced, beta-lactamase ratio, 5 h; at 7.69 µM (top of the series) unless noted
Procedure, shortened: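 A ratiometric CCF4 readout (405 nm excitation; 460 and 530 nm emission) quantified AP-1-driven beta-lactamase in ME-180 cells after 5 h with compound and EC50 EGF; AC50 values were derived for activators and inhibitors.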

[3] = target: Cytochrome P450 1A2 (Homo sapiens) (UniProt P05177); experiment: p450-cyp1a2 (AID 410; calls by dose curve; also: potency is read from the fitted curve at half-maximal effect); settings: recombinant CYP1A2, luciferin-ME demethylation, luminescence; series mostly up to 57 µM
Cytochrome P450 1A2 (Homo sapiens), sequence (P05177 whole entry, looked up): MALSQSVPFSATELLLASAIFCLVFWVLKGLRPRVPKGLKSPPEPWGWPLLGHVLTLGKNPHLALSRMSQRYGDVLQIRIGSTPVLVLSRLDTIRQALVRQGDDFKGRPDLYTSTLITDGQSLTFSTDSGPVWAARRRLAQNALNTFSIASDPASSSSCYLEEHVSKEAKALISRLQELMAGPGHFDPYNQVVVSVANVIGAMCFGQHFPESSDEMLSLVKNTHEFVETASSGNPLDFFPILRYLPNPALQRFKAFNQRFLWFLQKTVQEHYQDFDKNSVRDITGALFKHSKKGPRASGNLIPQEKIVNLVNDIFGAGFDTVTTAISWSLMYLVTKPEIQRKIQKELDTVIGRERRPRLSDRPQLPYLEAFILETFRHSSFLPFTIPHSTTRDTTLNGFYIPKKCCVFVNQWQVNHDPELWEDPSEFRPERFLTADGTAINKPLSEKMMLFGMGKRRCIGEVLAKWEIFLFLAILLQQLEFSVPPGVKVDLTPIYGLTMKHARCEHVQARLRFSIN
Procedure, shortened: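 Luminescent demethylation readout: Luciferin-ME (100uM, equal to Km) turned over by 20nM CYP1A2 for 60 min at room temperature after NADPH regeneration addition, following 10 min compound preincubation. Normalization used 57 uM furafylline as full inhibition.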

[4] = NFAT Signaling Pathway (AID 444; active = well fitted curve in either direction with a large enough effect, not every such curve was filed as active;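 also: carbachol stimulus at about its EC50 of 1 µM final; % is scaled to controls: 0 for no effect and ±100 for the full control effect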); settings: Jurkat NFAT-bla M1, carbachol, beta-lactamase ratio, 5 h; at 7.69 µM (top of the series) unless noted
Procedure, shortened: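 Read-out: CCF4 FRET ratio (460 nm/530 nm) after 1 h RT dye loading, used for %activity and AC50 from titration series. Cells: Jurkat NFAT-β-lactamase/M1 line, treated with compound plus 1 uM carbachol for 5 h, 37 °C.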

[5] = Stat Signaling Pathway (AID 446; active = well fitted curve in either direction with a large enough effect, not every such curve was filed as active;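 also: ME-180 cervical cancer cells given 40 pM IL-6 alongside compound; SIE-controlled beta-lactamase reporter measured as 460/530 nm FRET emission ratio; % is scaled to controls: 0 for no effect and ±100 for the full control effect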); settings: ME-180 (cervical carcinoma) SIE beta-lactamase reporter, IL-6 stimulated, 5 h; at 7.69 µM (top of the series) unless noted
Procedure, shortened: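 Compound effects on IL-6-induced STAT reporter activity were measured in ME-180 cells. After overnight culture, cells were co-treated with 40 pM IL-6 for 5 hrs before beta-lactamase substrate loading at room temperature.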

[6] = target: Glucocorticoid receptor (Homo sapiens) (UniProt P04150); experiment: GR-GFP Redistribution (AID 450;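 active = compounds whose dose series gives a full or clear partial fitted curve of increased nuclear translocation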; also: potency is read from the fitted curve at half-maximal effect); settings: U2OS GR-GFP nuclear translocation, laser cytometry, 2 h
Glucocorticoid receptor (Homo sapiens), sequence (P04150 whole entry, looked up, the tested form may be a part): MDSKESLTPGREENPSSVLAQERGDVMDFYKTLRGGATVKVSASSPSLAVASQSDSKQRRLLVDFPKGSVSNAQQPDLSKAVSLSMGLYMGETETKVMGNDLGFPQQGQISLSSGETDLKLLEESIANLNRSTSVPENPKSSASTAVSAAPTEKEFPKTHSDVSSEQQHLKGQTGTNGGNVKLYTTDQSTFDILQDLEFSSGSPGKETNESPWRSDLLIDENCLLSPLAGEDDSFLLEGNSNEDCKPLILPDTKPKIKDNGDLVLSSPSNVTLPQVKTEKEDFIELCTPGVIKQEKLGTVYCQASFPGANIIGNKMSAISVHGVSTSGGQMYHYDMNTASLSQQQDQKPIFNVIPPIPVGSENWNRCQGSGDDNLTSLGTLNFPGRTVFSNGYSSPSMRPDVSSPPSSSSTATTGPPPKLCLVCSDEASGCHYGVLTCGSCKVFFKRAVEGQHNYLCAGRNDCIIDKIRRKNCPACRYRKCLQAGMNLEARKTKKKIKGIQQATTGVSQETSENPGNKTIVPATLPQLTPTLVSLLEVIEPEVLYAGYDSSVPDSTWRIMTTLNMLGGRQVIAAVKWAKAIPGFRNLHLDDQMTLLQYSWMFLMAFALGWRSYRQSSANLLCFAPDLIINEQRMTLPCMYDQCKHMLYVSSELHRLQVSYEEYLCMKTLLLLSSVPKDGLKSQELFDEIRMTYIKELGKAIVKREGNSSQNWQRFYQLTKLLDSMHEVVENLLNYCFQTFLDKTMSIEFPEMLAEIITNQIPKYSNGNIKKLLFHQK

[7] = target: Glucocorticoid receptor (Homo sapiens) (UniProt P04150); experiment: GR-EFC Redistribution (AID 451; calls by dose curve; also: potency is read from the fitted curve at half-maximal effect); settings: CHO-K1 GR-EFC translocation, beta-gal luminescence, 2 h
Procedure, shortened: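 Translocation of GR-ED fusion to nuclear EA restores b-gal, read by luminescence after 1 h room-temperature detection. Engineered CHO-K1 biosensor cells, 1,000/well, exposed 2 h at 37 C to titrations up to 46 uM final.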

[8] = target: Mitogen-activated protein kinase 10 (Mus musculus) (UniProt Q61831); experiment: JNK3 AlphaScreen Assay (AID 530; active = well fitted curve in either direction with a large enough effect, not every such curve was filed as active;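 also: kinase came from lysate of stimulated human HepG2 cells; signal reports phosphorylation of biotinylated GST-cJun 1-79 at Ser73 with 10 µM ATP; % is scaled to controls: 0 for no effect and ±100 for the full control effect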); settings: JNK3 lysate, c-Jun phosphorylation; series mostly up to 57.1 µM
Procedure, shortened: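 qHTS titrations with 15 min compound pre-incubation before adding ATP (10 uM final). Read-out: AlphaScreen of Ser73-phosphorylated biotin-GST-cJun using HepG2 lysate JNK3 activated by IL-1β and TNFα.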

[9] = target: Cytochrome P450 3A4 (Homo sapiens) (UniProt P08684); experiment: qHTS Assay for Activators of Cytochrome P450 3A4 (AID 885); settings: recombinant CYP3A4, Luciferin-PPXE luminescence, 60 min; series mostly up to 57.1 µM; also: nearly all actives have a fitted effect of over 65% in size
Cytochrome P450 3A4 (Homo sapiens), sequence (P08684 whole entry, looked up): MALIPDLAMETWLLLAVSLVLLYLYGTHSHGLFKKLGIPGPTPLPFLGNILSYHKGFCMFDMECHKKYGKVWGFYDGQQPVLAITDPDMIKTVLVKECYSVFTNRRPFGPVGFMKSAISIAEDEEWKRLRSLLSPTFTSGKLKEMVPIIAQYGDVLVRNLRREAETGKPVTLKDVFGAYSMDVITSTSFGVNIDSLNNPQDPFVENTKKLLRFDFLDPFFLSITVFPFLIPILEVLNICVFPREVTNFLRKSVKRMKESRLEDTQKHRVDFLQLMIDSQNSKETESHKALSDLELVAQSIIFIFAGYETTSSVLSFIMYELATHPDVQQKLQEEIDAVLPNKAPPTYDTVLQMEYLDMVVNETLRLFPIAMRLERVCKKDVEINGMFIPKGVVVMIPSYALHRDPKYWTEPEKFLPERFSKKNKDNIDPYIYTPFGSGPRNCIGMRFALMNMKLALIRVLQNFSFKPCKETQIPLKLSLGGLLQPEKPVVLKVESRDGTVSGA
Procedure, shortened: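 CYP3A4 activity: Luciferin-PPXE O-dealkylation, 25uM substrate, 200mM KPO4, RT throughout. Read-out is luciferase luminescence; higher values reflect activation.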

[10] = Confirmation and Secondary Assay for Modulators of Hemoglobin Beta Chain Splicing at IVS2 654 locus (AID 910); settings: HeLa EGFP-654 splicing reporter, GFP fluorescence, 48 h; series mostly up to 38.3 µM;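 also: HeLa cells stably carrying EGFP split by mutant beta-globin IVS2-654 intron; per-well total GFP intensity by laser scanning cytometry after 2-day treatment; % of control where 0% means no effect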
Procedure, shortened: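 Readout: per-well total peak green fluorescence (488 nm ex, 500–520 nm em) from objects 5–250 µm, reflecting correct splicing of an EGFP-654 reporter. Compounds were applied for 2 days at 37 °C to overnight-plated HeLa EGFP-654 cells; controls were DMSO and 500 nM IVS2-654 PNA.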

[11] = Confirmation and Secondary Assay for Modulators of Hemoglobin Beta Chain Splicing at IVS2 705 locus (AID 930); settings: HeLa EGFP-705 splicing reporter, GFP fluorescence, 48 h; series mostly up to 38.3 µM;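 also: HeLa cells stably expressing the EGFP-705 splicing reporter; GFP fluorescence per well restored by corrected splicing of the IVS2-705 intron in EGFP; % of control where 0% means no effect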
Procedure, shortened: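 Stable HeLa line with EGFP disrupted by mutant beta-globin intron 2 (705). Overnight attachment, then 2 days of compound at 37C, 5% CO2. Signal: peak GFP intensity summed over objects 5-250 µm.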

[12] = qHTS Assay for Lipid Storage Modulators (AID 1519; calls by dose curve); settings: Drosophila S3 cells, BODIPY lipid droplet/cell ratio, laser cytometry, cells loaded with oleic acid; for activity change, negative = inhibition: at 57.5 µM (top of the series)
Procedure, shortened: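 Cells seeded at 5,000 per well were treated with compounds over a concentration series and loaded with oleic acid (400 uM, as added). Lipid droplet fluorescence (488 nm excitation, 500-530 nm channel) was read by laser-scanning cytometry and normalized to 20 uM Triacsin C.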

[13] = Counterscreen qHTS for small molecule stabilizers of the endoplasmic reticulum resident proteome: GLuc-NoTag assay (AID 1508627); settings: Gaussia luciferase NoTag secretion counterscreen, luminescence, thapsigargin 100 nM for final 4 h; series mostly up to 76.4 µM;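 also: 0% = thapsigargin alone and -100% = DMSO vehicle control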
Procedure, shortened: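 Counterscreen line: SH-SY5Y-GLuc-NoTag cells, treated with compound 19 hr before a 4 hr, 100 nM thapsigargin calcium depletion. Secreted Gaussia luciferase in the medium was measured by luminescence after coelenterazine was added (0.07x final), with cells unlysed.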

[14] = Confirmatory qHTS for small molecule stabilizers of the endoplasmic reticulum resident proteome: Secreted ER Calcium Modulated Protein (SERCaMP) assay (AID 1508628); settings: SERCaMP secreted luciferase ER calcium/proteostasis reporter; series mostly up to 76.3 µM; also: nearly all actives have a fitted effect of over 40% in size; also: potency is read from the fitted curve at half-maximal effect
Procedure, shortened: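 Reporter secretion upon ER calcium depletion (100 nM thapsigargin, 4 h, 37C) is measured as medium luminescence with coelenterazine, after 16 h compound pretreatment of SH-SY5Y-GLuc-SERCaMP cells; primary at three concentrations up to 38.3 uM, follow-up at 11 (up to 76.6 uM).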

[15] = target: 3',5'-cyclic-AMP phosphodiesterase 4B (Homo sapiens) (UniProt Q07343); experiment: qHTS Assay for Inhibitors of PDE-IV (AID 607; active = well fitted activation curve with a large enough effect in the main read-out, with a control signal flat, not every such curve was filed as active; also: % of control where 0% means no effect); settings: HEK293 ACTOne CNG channel cells, membrane potential fluorescence; series mostly up to 22.9 µM
Procedure, shortened: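 ACTOne HEK293 cells carry a modified cAMP-gated CNG channel and express endogenous PDE4; plated 1000 cells/well, compounds up to 22.9 uM final. Membrane-potential dye fluorescence (ex 535/em 590) was read; parental cells received 10 uM forskolin + 100 uM RO 20-1724.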

[16] = Cell Viability qHTS for small molecule stabilizers of the endoplasmic reticulum resident proteome (AID 1508629); settings: cell viability counter-screen, 100 nM thapsigargin for final 4 h
[17] = target: Glutathione peroxidase 1 (Homo sapiens) (UniProt P07203); experiment: Primary qHTS Assay for Inhibitors of Recombinant Selenoprotein Glutathione Peroxidase 1 (GPX1) (AID 1845191); settings: recombinant GPX1, GR-coupled NADPH fluorescence, 15 min; series mostly up to 48.8 µM; also: % is scaled to controls: 0 for no effect and ±100 for the full control effect; nearly all actives have a fitted effect of over 65% in size
Glutathione peroxidase 1 (Homo sapiens), sequence (P07203 whole entry, looked up): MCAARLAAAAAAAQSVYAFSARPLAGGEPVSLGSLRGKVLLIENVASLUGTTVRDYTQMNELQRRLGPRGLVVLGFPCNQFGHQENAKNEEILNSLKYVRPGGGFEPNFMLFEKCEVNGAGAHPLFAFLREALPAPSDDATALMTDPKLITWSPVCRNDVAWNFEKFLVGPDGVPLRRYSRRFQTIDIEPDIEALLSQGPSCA
Procedure, shortened: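 NADPH consumption tracked by fluorescence at 340/450 nm between t=0 and t=15 min, room temperature. Final mix: 10 nM GPX1, 100 nM glutathione reductase, 1 mM GSH, 0.5 mM NADPH, 0.5 mM cumene hydroperoxide, 0.01% BSA; 30 min compound–enzyme preincubation.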

[18] = target: Cytochrome P450 2C9 (Homo sapiens) (UniProt P11712); experiment: qHTS Assay for Inhibitors and Substrates of Cytochrome P450 2C9 (AID 883); settings: recombinant CYP2C9, luciferin-H luminescence, 60 min; series mostly up to 57.1 µM; also: % is scaled to controls: 0 for no effect and ±100 for the full control effect; nearly all actives have a fitted effect of over 60% in size
Cytochrome P450 2C9 (Homo sapiens), sequence (P11712 whole entry, looked up): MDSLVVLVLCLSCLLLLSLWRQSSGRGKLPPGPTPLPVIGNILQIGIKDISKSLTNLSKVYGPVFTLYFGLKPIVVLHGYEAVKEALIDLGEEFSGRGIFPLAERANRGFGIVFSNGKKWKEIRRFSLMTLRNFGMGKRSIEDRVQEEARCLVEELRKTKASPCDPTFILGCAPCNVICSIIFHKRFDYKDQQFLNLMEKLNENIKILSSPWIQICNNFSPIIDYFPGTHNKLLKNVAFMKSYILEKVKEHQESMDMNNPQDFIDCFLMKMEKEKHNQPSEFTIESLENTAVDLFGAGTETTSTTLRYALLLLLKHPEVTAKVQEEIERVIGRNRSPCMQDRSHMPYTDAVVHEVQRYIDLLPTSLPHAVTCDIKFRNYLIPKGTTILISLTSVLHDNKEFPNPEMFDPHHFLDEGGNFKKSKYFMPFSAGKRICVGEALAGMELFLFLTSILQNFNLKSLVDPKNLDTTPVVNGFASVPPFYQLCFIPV
Procedure, shortened: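 Turnover of Luciferin-H (100uM, KM) by 10nM human CYP2C9 was measured over 60 min at 37C with NADPH regeneration; inhibitors and some substrates reduce luminescence. Data normalized to sulphaphenazole 57uM.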

[19] = target: Cytochrome P450 3A4 (Homo sapiens) (UniProt P08684); experiment: qHTS Assay for Inhibitors and Substrates of Cytochrome P450 3A4 (AID 884); settings: recombinant CYP3A4, Luciferin-PPXE luminescence; series mostly up to 57.1 µM; also: potency is read from the fitted curve at half-maximal effect; nearly all actives have a fitted effect of over 50% in size
Procedure, shortened: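 Luminescent readout of luciferin produced by CYP3A4 (20 nM) dealkylation of Luciferin-PPXE, 25 uM (its KM). NADPH-driven reaction ran 60 min at RT after 10 min compound preincubation; data scaled to 57 uM ketoconazole as 100% inhibition.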

[20] = target: Cytochrome P450 2D6 (Homo sapiens) (UniProt P10635); experiment: qHTS Assay for Inhibitors and Substrates of Cytochrome P450 2D6 (AID 891); settings: recombinant CYP2D6, luciferin-ME EGE luminescence; series mostly up to 57.1 µM; also: potency is read from the fitted curve at half-maximal effect; nearly all actives have a fitted effect of over 60% in size
Cytochrome P450 2D6 (Homo sapiens), sequence (P10635 whole entry, looked up): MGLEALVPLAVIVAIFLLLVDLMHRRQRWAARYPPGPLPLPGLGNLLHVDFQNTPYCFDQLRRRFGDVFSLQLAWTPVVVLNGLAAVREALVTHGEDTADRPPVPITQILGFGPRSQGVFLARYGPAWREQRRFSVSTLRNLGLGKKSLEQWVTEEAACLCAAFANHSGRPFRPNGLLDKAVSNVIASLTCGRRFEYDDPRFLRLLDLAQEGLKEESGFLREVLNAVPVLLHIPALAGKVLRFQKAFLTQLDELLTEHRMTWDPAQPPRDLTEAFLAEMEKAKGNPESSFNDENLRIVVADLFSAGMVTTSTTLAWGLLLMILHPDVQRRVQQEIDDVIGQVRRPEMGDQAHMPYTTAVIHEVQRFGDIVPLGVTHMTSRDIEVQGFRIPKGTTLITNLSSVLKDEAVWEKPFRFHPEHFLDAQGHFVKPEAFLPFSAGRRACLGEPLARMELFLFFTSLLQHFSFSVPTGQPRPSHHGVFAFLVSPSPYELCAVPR
Procedure, shortened: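 Luminescent read-out of luciferin formed by 5 nM human CYP2D6 demethylating 30 uM Luciferin-ME EGE (Km level) over 60 min at room temperature after NADPH regeneration addition. Data normalized to full inhibition by 1.43 uM quinidine.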

[21] = target: Ubiquitin carboxyl-terminal hydrolase 1 (Homo sapiens) (UniProt O94782); experiment: Inhibitors of USP1/UAF1: Pilot qHTS (AID 504865); settings: purified USP1/UAF1, Ub-rhodamine cleavage fluorescence; series mostly up to 54.9 µM;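 also: rhodamine fluorescence freed from ubiquitin-rhodamine substrate followed over time; top concentration of the series differs between compounds; % is scaled to controls: 0 for no effect and ±100 for the full control effect; nearly all actives have a fitted effect of over 35% in size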
Ubiquitin carboxyl-terminal hydrolase 1 (Homo sapiens), sequence (O94782 whole entry, looked up): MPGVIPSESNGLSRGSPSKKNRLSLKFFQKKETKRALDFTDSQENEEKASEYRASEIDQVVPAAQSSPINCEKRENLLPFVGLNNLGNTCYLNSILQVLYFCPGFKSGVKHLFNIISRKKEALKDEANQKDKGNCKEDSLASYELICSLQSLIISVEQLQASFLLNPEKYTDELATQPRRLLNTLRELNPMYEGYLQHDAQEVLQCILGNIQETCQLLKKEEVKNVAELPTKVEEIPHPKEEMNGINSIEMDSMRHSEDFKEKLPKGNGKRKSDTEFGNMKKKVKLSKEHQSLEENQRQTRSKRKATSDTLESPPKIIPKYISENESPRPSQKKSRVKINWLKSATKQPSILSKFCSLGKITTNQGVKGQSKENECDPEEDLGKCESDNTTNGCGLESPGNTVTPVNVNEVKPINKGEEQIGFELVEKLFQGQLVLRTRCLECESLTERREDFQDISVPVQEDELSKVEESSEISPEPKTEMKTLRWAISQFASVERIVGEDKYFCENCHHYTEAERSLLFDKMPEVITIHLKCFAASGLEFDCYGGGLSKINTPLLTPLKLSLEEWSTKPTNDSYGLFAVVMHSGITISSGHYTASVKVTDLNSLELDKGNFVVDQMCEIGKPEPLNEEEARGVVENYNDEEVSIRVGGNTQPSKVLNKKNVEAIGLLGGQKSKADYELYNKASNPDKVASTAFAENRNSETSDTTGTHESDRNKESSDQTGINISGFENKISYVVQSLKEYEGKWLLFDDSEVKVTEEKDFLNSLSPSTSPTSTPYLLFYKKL
Procedure, shortened: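 Enzyme-free wells gave the negative control, while test wells held 1nM USP1/UAF1 preincubated with compound for 15 min at room temperature. Ub-Rho at 150nM final started the reaction, and fluorescence at 480/540 nm was recorded kinetically.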

[22] = measured here: cell count channel max response
[23] = measured here: lipid channel max response

CN1CCN(c2nc(-c3cccc(C#N)c3)nc3ccccc23)CC1
active: Potency [3] 1.58 µM | Potency [14] 12.6 µM
3.27%: max response [12, 22]
inactive: Potency [1] > 11.4 µM | activity change, negative = inhibition [2] 9.54% | activity change, negative = inhibition [4] -2.42% | activity, negative = inhibition [5] 21.4% | Potency [6] > 46 µM | Potency [7] > 46 µM | outcome [8] | Potency [9] | outcome [10] | outcome [11] | activity change, negative = inhibition [12] 8.44% | Potency [13]
7.86%: max response [12, 23]

O=c1c(-c2cccs2)nc2cnc(N3CCNCC3)nc2n1-c1ccccc1
active: Potency [3] 2.51 µM
inactive: Potency [1] > 11.4 µM | Potency [6] > 9.22 µM | outcome [8] | Potency [15] | Potency [9] | Potency [13] | Potency [14] | max response [16] 6.37%

OC[C@H]1NC[C@@H](O)[C@@H](O)[C@@H]1O
inactive: Potency [13] | Potency [14] | max response [16] 8.42% | Potency [17]

Cc1ccc(-n2c(C)cc(/C=N/NC(=O)c3ccncc3)c2C)cc1C
inactive: Potency [13] | Potency [14] | max response [16] 2.93%

COc1ccc(CNc2ncnc3ccc(-c4ccccc4CN(C)C)cc23)c(OC)c1
inactive: activity change, negative = inhibition [2] 7.23% | activity, negative = inhibition [5] -15.7% | Potency [6] > 46 µM | Potency [7] > 46 µM | outcome [8] | activity change, negative = inhibition [18] 2.97% [at 2.29 µM] | Potency [9] | outcome [10] | outcome [11] | activity change, negative = inhibition [12] 3.46% | Potency [21] | Potency [13] | max response [16] 6.24%
active: Potency [3] 31.6 µM | Potency [19] 7.94 µM | Potency [20] 1.26 µM | Potency [14] 7.94 µM
8.13%: max response [12, 23]
4.91%: max response [12, 22]
